# Screening results (PubChem BioAssay)
# RORgamma inh – blocks mouse ROR gamma transcriptional activity | P51450 | Drosophila S2 Gal4-RORgamma UAS-luciferase reporter, 20 h | Potency, µM (top dose mostly 53.6 µM), actives largely listed as inhibitors | actives 5.4% (n = 310,000); further: nearly all actives have a fitted effect of over 60% in size
# Target sequence (P51450 whole entry, looked up, the tested form may be a part): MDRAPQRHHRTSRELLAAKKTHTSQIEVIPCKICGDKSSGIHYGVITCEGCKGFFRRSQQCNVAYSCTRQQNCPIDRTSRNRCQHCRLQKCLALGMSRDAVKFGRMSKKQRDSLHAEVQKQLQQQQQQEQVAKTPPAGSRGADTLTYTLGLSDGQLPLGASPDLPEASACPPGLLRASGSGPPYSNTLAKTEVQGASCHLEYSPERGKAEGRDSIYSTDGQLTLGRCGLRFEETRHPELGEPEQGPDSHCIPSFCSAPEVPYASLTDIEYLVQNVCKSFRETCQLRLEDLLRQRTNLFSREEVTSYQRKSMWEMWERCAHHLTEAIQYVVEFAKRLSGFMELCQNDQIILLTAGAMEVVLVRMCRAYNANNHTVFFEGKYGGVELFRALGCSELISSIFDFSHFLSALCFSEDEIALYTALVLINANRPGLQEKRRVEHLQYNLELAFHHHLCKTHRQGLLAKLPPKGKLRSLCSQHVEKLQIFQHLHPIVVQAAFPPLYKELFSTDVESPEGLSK
#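 Read-out: Photinus luciferase luminescence; inhibitors lower reporter signal. Insect Schneider cells with Gal4-ROR gamma fusion under metallothionein promoter, UAS reporter; 700 uM final copper sulfate induction, 20 hr, ambient temperature.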
# DT40 TDP1 no CPT – qHTS for Inhibitors of human tyrosyl-DNA phosphodiesterase 1 (TDP1): qHTS in cells in absence of CPT; actives 15% (n = 420,000); DT40 Tdp1-/- hTDP1 cells, no CPT, ATP luminescence, 48 h; AID 686978, 2013; Potency, µM (highest dose often 46.2 µM), hits mostly inhibitors; further: nearly all actives have a fitted effect of over 55% in size
#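 Compound effects on proliferation are scored in DT40 Tdp1-/-;hTDP1 cells in the absence of CPT. ATP levels (CellTiter-Glo luminescence) are recorded after a ≥48 hr, 37 °C incubation.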
# TDP1 cell CPT – DT40-hTDP1 cell growth loss with CPT; chicken DT40 Tdp1-/-;hTDP1 cells + 20 nM CPT, ATP luminescence, 48 h; Potency, µM (titrated, usually from 46.2 µM), hits mostly inhibitors; actives 12% (n = 420,000); AID 686979; further: nearly all actives have a fitted effect of over 55% in size
#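 Cell growth measured by CellTiter-Glo luminescence after a minimum 48 h, 37 C compound exposure with 20 nM CPT in Tdp1-knockout DT40 cells stably expressing hTDP1, seeded 400/well; qHTS titration format.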
# TDP1 block – inhibitors of human tyrosyl-DNA phosphodiesterase TDP1. Q9NUW8. recombinant TDP1, AlphaScreen DNA substrate cleavage. Potency, µM (top dose mostly 130 µM), usual class: inhibitors. actives 0.28% (n = 350,000). AID 485290; further: nearly all actives have a fitted effect of over 40% in size
#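 Compounds were preincubated with Tdp1 (1 nM final) for 15 min at room temperature before substrate (15 nM final) started a 5 min reaction; beads (10 ug/ml final) were then added for 10 min before AlphaScreen detection.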
# VP16 counter – inhibits Gal4-VP16 luciferase reporter, ROR gamma counter-screen. Drosophila S2 Gal4-VP16 UAS-luciferase, luminescence, 20 h. Potency, µM (highest dose often 53.6 µM), actives largely listed as inhibitors. actives 3.5% (n = 310,000);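 further: Gal4-VP16 expression switched on by copper sulfate through the metallothionein promoter; nearly all actives have a fitted effect of over 50% in size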
# Numbers stand for hits; - = inactive; ? = inconclusive; . = no result given; [ ] = another dose, or the depositor's remark. Compounds with a hit are over-represented: about 19% of the library has one in this group of screens. The call rests on the fitted dose curve; in most records, active means well fitted curve in the direction sought with a large enough effect; inconclusive means small, poorly fitted or top-dose-only effect, or another doubt; inactive means no such curve, though single readings can be large; an effect the other way counts as inactive or inconclusive.
SMILES,RORgamma inh,DT40 TDP1 no CPT,TDP1 cell CPT,TDP1 block,VP16 counter
Cc1ccc(CNc2ncnc3c2nc2n3CCCC2)cc1,.,?,?,-,.
O=C(Nc1nnc(-c2ccncc2)o1)c1ccccc1F,?,-,?,-,10µM
CC(=O)O[C@H]1C[C@@]2(C)[C@@H](C[C@@H](O)[C@H]3[C@@]4(C)CC[C@@H](O)[C@@H](C)C4CC[C@@]32C)/C1=C(\CCC=C(C)C)C(=O)O (stereo not given in full),-,-,-,-,?
COc1cc(NC(=O)c2ccc(C)cc2)c(OC)cc1NC(=O)CN1CCCCC1,-,29µM,21µM,-,-
O=C(/C=C/c1ccccc1[N+](=O)[O-])N1CCOCC1,-,-,-,-,-
CC(=O)Nc1ccc(Nc2nnc(-c3ccc(O)cc3)c3ccccc23)cc1,-,-,-,.,-
CC(=O)N1CCN(c2ccc(NC(=O)C(c3ccccc3)c3ccccc3)cc2)CC1,-,-,-,.,-
COc1ccc(Cl)cc1NC(=O)C(C)N1CCN(c2ccccn2)CC1 (stereo not given),-,18.4µM,?,.,-
CC1CC(=O)Nc2ccccc2N1C(=O)Nc1ccc(F)cc1F (stereo not given),-,-,-,-,-
O=C1OC(Nc2ccc3c(c2)OCO3)c2ccccc21 (stereo not given),?,12.6µM,22.4µM,-,-
O=C(NNC1=C(C(=O)C(F)(F)F)CCC1)c1ccc(Br)cc1,?,16µM,?,-,?
COc1ccc(-c2nc(Cn3c(SCc4ccccc4F)nc4ccncc43)c(C)o2)cc1,-,15µM,?,-,-
O=[N+]([O-])c1ccc(COc2cccc(CN3CCOCC3)c2)cc1,.,23µM,18µM,.,.
Cc1ccc2sc(-c3ccc(NC(=O)CCN4C(=O)c5ccccc5C4=O)cc3)nc2c1,1.1µM,.,.,-,?
CCC(=O)NC(c1ccccc1Cl)c1c(O)ccc2ccccc12 (stereo not given),-,?,16.4µM,-,-
O=C(OCC1COC(c2ccccc2)(c2ccccc2)O1)c1ccccc1 (stereo not given),.,-,-,.,.
COc1ccc(N2CCN(C(c3cccs3)C(C)NC(=O)c3ccc4c(c3)OCO4)CC2)cc1 (stereo not given),-,21µM,?,-,-
CCCN1C(=O)/C(=C/c2ccco2)SC1=Nc1ccc(OC)cc1,-,?,-,-,-
COC(=O)C1=C(C)N(Cc2ccccc2)C(=NCc2cc(OC)c(OC)c(OC)c2)N[C@H]1c1cccc(F)c1,-,8.2µM,11.6µM,.,-
NC(=O)C1c2ccccc2CCc2ccccc21,-,-,-,-,-
CC(=O)c1cccc(Nc2nc(-c3cccc(C)c3)nc3ccccc23)c1,.,5.8µM,21µM,.,.
CC1(C(=O)NCc2ccco2)Cc2c(-c3ccc(C(N)=O)cc3)ccnc2O1 (stereo not given),.,3.66µM,4.11µM,.,.
COc1cccc(C(c2nnnn2Cc2ccco2)N2CCN(c3cccc(C)c3C)CC2)c1OC (stereo not given),-,25.9µM,?,-,-
O=C1C=C(O)c2cccc3cccc1c23,-,-,-,.,-
Cc1cc2cc3c(cc2nc1SCC(=O)Nc1ccccc1)CCC3,-,13µM,15µM,-,-
SMILES,RORgamma inh,DT40 TDP1 no CPT,TDP1 cell CPT,TDP1 block,VP16 counter
O=C(CN1CCN(c2ccccc2)CC1)Nc1ccccc1Cl,-,-,?,-,-
S=c1sc2c(N3CCN(Cc4ccccc4)CC3)ncnc2n1-c1ccccc1,-,23µM,16µM,-,-
CC1CN(C(=O)c2ccccc2)C(=Nc2cccc(S(=O)(=O)N(C)C)c2)S1 (stereo not given),?,-,-,-,-
CCOc1ccccc1N=c1oc2cc(O)ccc2cc1C(=O)NCC1CCCO1 (stereo not given),?,?,11µM,-,?
Cc1nnc(NC(=O)CCS(=O)(=O)Cc2ccccc2)s1,-,?,10µM,-,-
Cn1cnc2c(NCc3ccccc3)nc(NCCO)nc21,-,?,?,-,-
CCCCN(CC)CCCNC(=O)c1sc2nc3n(c(=O)c2c1C)CCCCC3,.,-,?,-,.
CCCCCNC(=O)C(c1ccc(-c2ccccc2)cc1)n1c(=O)c(-c2cc3ccccc3[nH]2)nc2ccccc21 (stereo not given),.,-,-,.,.
CCN1CCN(S(=O)(=O)c2cc(OCC(=O)NC3CCCCC3)c(C)cc2Cl)CC1,-,?,23µM,-,-
Cc1ccc(C(=O)Nc2cccc(C(=O)OCc3cc(=O)n4c5c(sc4n3)CCCC5)c2)cc1,.,18µM,?,-,.
Nc1ccccc1C(=O)Nc1cccc(C(=O)O)c1,-,-,-,-,-
Cc1[nH]nc2c1C(c1ccccc1)C1=C(CC(C)(C)CC1=O)N2 (stereo not given),-,?,-,-,-
N/C(=N\OC(=O)Cc1ccc(-c2ccccc2)cc1)c1cccnc1,?,-,-,-,?
COc1ccccc1CN1C(=O)C(=O)c2cccc(C)c21,.,6.5µM,13µM,-,.
Cn1c(=O)[nH]c2cc(Cl)cnc21,-[10 µM],-,-,-,-
CCN1CCOC(=O)C1CC(=O)Nc1cc(Cl)ccc1C (stereo not given),.,14.6µM,7.31µM,-,.
O=C(Cc1ccccc1)NCC(=O)OCC(=O)c1ccc([N+](=O)[O-])cc1,-,?,?,-,-
N#Cc1ccccc1OC1=NS(=O)(=O)c2ccccc21,.,.,.,-,.
CCC(C)(C(=O)Nc1c(C)cccc1C)N(C)C(=O)c1ccc2ccccc2n1 (stereo not given),-,-,-,-,-
Cc1c(C(=O)NCc2cccnc2)oc2ccc(S(=O)(=O)N3CC(C)CC(C)C3)cc12 (stereo not given),-,-,?,-,-
C[C@@H]1CC=C[C@H]2[C@H]1C(=O)N(Cc1ccccc1)[C@H]2c1ccc(-c2cc3ccccc3s2)cc1F,-,14.6µM,16.4µM,-,-
O=C(CSc1nn(-c2ccc(F)cc2)c(=S)s1)NC(=O)NCc1ccco1,?,-,-,-,-
CCCn1c(NC(=O)c2ccccc2Br)nc2ccccc21,0.35µM,23µM,?,-,2.8µM
COc1ccc(-c2nc(SCC(=O)NCC3CCCO3)c(-c3ccc(C)cc3)[nH]2)cc1OC (stereo not given),.,?,?,-[12.3 µM],.
O=c1c2ccccc2c(-c2cccc(C(F)(F)F)c2)nn1-c1ccccc1,?,?,?,-,-
SMILES,RORgamma inh,DT40 TDP1 no CPT,TDP1 cell CPT,TDP1 block,VP16 counter
Cc1ccc(C2c3[nH]c4ccccc4c3CCN2C(=O)CSCc2ccc(F)cc2)cc1 (stereo not given),.,23µM,?,-,.
CNC(=O)C(=O)NCC(c1cccs1)S(=O)(=O)c1ccc(F)cc1 (stereo not given),-,-,-,-,-
CCn1cc(C(=O)NCCOC)c(=O)c2cc(S(=O)(=O)N3CCOCC3)ccc21,.,-,-,-,.
CCCN1CCC(N2CCN(c3ccc([N+](=O)[O-])cc3)CC2)CC1,?,21µM,?,.,-
COc1cc(NC(=S)NCCc2ccccc2)c(OC)cc1NC(=O)C(C)C,?,-,-,.,-
Cc1cnc(NC(=O)CSc2nnc(Cc3ccccc3)o2)s1,10µM,?,?,-,-
